# Measurements as given in PubChem BioAssay (NCATS).
# Values without a mark were called inactive. Results filed as inconclusive are left out. A call without a number means that no potency is given here. The source made the active and inactive calls. Unless noted, calls follow the shape of the dose curve; as a rule, active = well fitted curve in the direction sought with a large enough effect; inconclusive = small, poorly fitted or top-dose-only effect, or another doubt; inactive = no such curve, though single readings can be large; an effect the other way counts as inactive or inconclusive.
# Legend:
# [1] = AP1 Signaling Pathway (AID 357; active = well fitted curve in either direction with a large enough effect, not every such curve was filed as active;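 also: ME-180 reporter cells stimulated with EGF at its EC50 level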); details: ME-180 AP-1-bla reporter, EGF-induced, beta-lactamase ratio, 5 h; at 17.2 µM (top of the series) unless noted
# Outline: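 Modulation of EGF-driven AP-1 transcription was assessed with a beta-lactamase reporter in ME-180 cells. Compound and EC50 EGF were co-incubated 5 hours at 37 °C before 2.5-hour CCF4 loading at room temperature and dual-emission reading.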
# [2] = target: Glucocorticoid receptor (Homo sapiens) (UniProt P04150); test: GR-GFP Redistribution (AID 450;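 active = compounds whose dose series gives a full or clear partial fitted curve of increased nuclear translocation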; also: potency is read from the fitted curve at half-maximal effect)
# [3] = qHTS Assay for Identification of Small Molecule Agonists for Hypoxia Response Element Signaling Pathway (AID 914; active = well fitted activation curve with a large enough effect in the signal ratio, with a control signal flat, not every such curve was filed as active; the % refers to the signal ratio; also: potency is read from the fitted curve at half-maximal effect); details: ME-180 HRE-bla reporter, beta-lactamase ratio, CoCl2, 17 h; activation: hits give high values
# Outline: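 HRE-bla ME-180 assay for agonist-like enhancement of an EC50 CoCl2 stimulus: 17 h at 37 degrees Celsius, CCF4 for 2.5 h, ratiometric 460/530 nm signal converted to %Activity and fitted to AC50.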
# [4] = target: Cytochrome P450 1A2 (Homo sapiens) (UniProt P05177); test: p450-cyp1a2 (AID 410; calls by dose curve; also: potency is read from the fitted curve at half-maximal effect)
# Outline: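 Inhibition was calculated relative to 57 uM furafylline (full inhibition). The reaction used human CYP1A2 at 20nM with Luciferin-ME at its Km, 100uM, driven by an NADPH-regenerating system for 60 min at room temperature.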
# [5] = Stat Signaling Pathway (AID 446; active = well fitted curve in either direction with a large enough effect, not every such curve was filed as active;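 also: ME-180 cervical cancer cells given 40 pM IL-6 alongside compound; SIE-controlled beta-lactamase reporter measured as 460/530 nm FRET emission ratio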); details: ME-180 SIE beta-lactamase reporter, IL-6 stimulated, 5 h
# Outline: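 Screening format detects activators and inhibitors alike: ME-180 SIE-bla cells stimulated at 40 pM IL-6 for 5 hrs with compound, then dual-emission beta-lactamase read at 405 nm excitation.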
# [6] = target: Glucocorticoid receptor (Homo sapiens) (UniProt P04150); test: GR-EFC Redistribution (AID 451; calls by dose curve; also: potency is read from the fitted curve at half-maximal effect); details: CHO-K1 GR-EFC translocation, beta-gal luminescence, 2 h
# Outline: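 CHO-K1 cells stably expressing nuclear-localized β-gal enzyme acceptor and GR fused C-terminally to the enzyme donor fragment; ligand-driven nuclear translocation restores β-gal by complementation. Compounds titrated up to 46 uM final, 2 h at 37 °C; luminescence read.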
# [7] = target: Mitogen-activated protein kinase 10 (Mus musculus) (UniProt Q61831); test: JNK3 AlphaScreen Assay (AID 530; active = well fitted curve in either direction with a large enough effect, not every such curve was filed as active;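 also: kinase came from lysate of stimulated human HepG2 cells; signal reports phosphorylation of biotinylated GST-cJun 1-79 at Ser73 with 10 µM ATP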)
# Outline: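 JNK3 came from HepG2 lysates pre-activated with IL-1beta and TNF-alpha and phosphorylated biotinylated GST-cJun (1-79) at 10 uM ATP, pH 7.6, room temperature. Compounds were titrated. AlphaScreen signal used anti-phospho-cJun (Ser73) antibody.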
# [8] = target: Guanine nucleotide-binding protein G(i) subunit alpha-1 (Homo sapiens) (UniProt P63096); test: qHTS Assay for Inhibitors of RGS12 GoLoco Motif Activity (Green Fluorophore) (AID 879);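 also: negative values mean loss of peptide binding seen as reduced polarization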
# Outline: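 Fluorescence polarization assay: 50 nM Gαi1 with 10 nM FITC-labeled RGS12 GoLoco peptide in 10 mM Tris pH 7.5, 150 mM NaCl, 0.1 mM GDP, 0.05% NP40, 10 min at room temperature with compound.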
# [9] = target: Cytochrome P450 3A4 (Homo sapiens) (UniProt P08684); test: qHTS Assay for Activators of Cytochrome P450 3A4 (AID 885); also: nearly all actives have a fitted effect of over 65% in size
# Outline: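 Steps: enzyme/substrate mix dispensed; compound added, 10 min RT; NADPH regeneration solution added, 60 min RT; luciferin detection buffer stops reaction; 20 min later luminescence measured.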
# [10] = target: Cytochrome P450 2C19 (Homo sapiens) (UniProt P33261); test: qHTS Assay for Inhibitors and Substrates of Cytochrome P450 2C19 (AID 899); also: potency is read from the fitted curve at half-maximal effect; nearly all actives have a fitted effect of over 60% in size
# Outline: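 NADPH-dependent conversion of Luciferin-H EGE (10uM, at KM) by 5nM enzyme in 50mM KPO4, 60 min at 37C following 10 min compound preincubation. Stopped with luciferin detection buffer; luminescence read after 20 min.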
# [11] = qHTS Assay for Identification of Small Molecule Agonists for Thrombopoietin (TPO) Signaling Pathway (AID 917)
# Outline: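 Murine Ba/F3 cells expressing human TPO receptor and GPIIb-promoter luciferase, IL-3-starved overnight, given compound plus TPO at 26 pM (EC50). After 24 h at 37 C, 5% CO2, luminescence read.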
# [12] = target: Muscarinic acetylcholine receptor M1 (Rattus norvegicus) (UniProt P08482); test: qHTS Assay for Antagonists of Acetylcholine Muscarinic M1 Receptor: Kinetic Measurement of Intracellular Calcium Response (AID 943);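 also: Fluo-4 calcium signal as peak divided by basal fluorescence over 4 min; nearly all actives have a fitted effect of over 75% in size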
# Outline: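 Intracellular calcium flux, recorded with Fluo-4 in a kinetic plate reader, served as signal; the response to carbachol at EC80 (100 nM final) was taken as maximal over minimal fluorescence after a 10 min compound pre-incubation in rat M1-CHO cells.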
# [13] = target: Pyruvate kinase (Leishmania mexicana) (UniProt Q27686); test: qHTS Validation Assay for Inhibitors of Leishmania Mexicana Pyruvate Kinase (AID 945)
# Outline: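 Eight-point qHTS titrations; enzyme 0.2 nM LmPYK (E451W mutant); substrates 0.5 mM PEP, 0.1 mM ADP; 7 mM MgCl2; 1 h room temperature; PKLight luminescence normalized to neutral control.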
# [14] = target: Pyruvate kinase PKM (Homo sapiens) (UniProt P14618); test: qHTS Assay for Activators of Human Muscle Pyruvate Kinase (AID 954; active = well fitted curve in the direction sought with a large enough effect, not every such curve was filed as active)
# Outline: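 Reaction: 0.1 nM purified PKM2 with 0.5 mM phosphoenolpyruvate and 0.1 mM ADP, room temperature, 1 h. Readout: luciferase-based ATP luminescence after stop reagent. Activators judged against a 0.3 nM enzyme column.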
# [15] = target: Alpha-galactosidase A (Homo sapiens) (UniProt P06280); test: Counterscreen for Glucocerebrosidase Inhibitors: qHTS Assay for Human alpha-Galactosidase at pH 4.5 (AID 992)
# Outline: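 Concentration-response curves (0.7 nM to 77 uM final) were modeled with the Hill equation to give AC50. Reactions: 2 nM enzyme, 80 uM fluorogenic alpha-galactoside, pH 4.5 citric acid buffer, 20 min, room temperature.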
# [16] = target: alpha-glucosidase (Oryza sativa, rice) (UniProt Q653V4); test: Counterscreen for Glucocerebrosidase Inhibitors: qHTS Assay for Rice alpha-Glucosidase at pH 5.0 (AID 997)
# Outline: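 Rice alpha-glucosidase (4 nM final) with 400 uM 4-methylumbelliferyl-alpha-D-glucopyranoside in citrate buffer pH 5.0, 20 min at room temperature, stopped at pH 10; fluorescence 365/440 nm, compounds 0.7 nM–77 uM, AC50 from Hill fits.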
# [17] = target: Cytochrome P450 2D6 (Homo sapiens) (UniProt P10635); test: qHTS Assay for Inhibitors and Substrates of Cytochrome P450 2D6 (AID 891);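 also: luciferin methyl ether substrate demethylated by CYP2D6 with NADPH regeneration; nearly all actives have a fitted effect of over 60% in size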
# Outline: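 Human CYP2D6 (5 nM) with 30 uM Luciferin-ME EGE (at Km) in 100 mM KPO4, compound preincubated 10 min, then NADPH regeneration system for 60 min at room temperature. Luciferin read by luminescence; normalized to 1.43 uM quinidine.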
# [18] = NFAT Signaling Pathway (AID 444; active = well fitted curve in either direction with a large enough effect, not every such curve was filed as active;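 also: carbachol stimulus at about its EC50 of 1 µM final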); details: Jurkat NFAT-bla M1, carbachol, beta-lactamase ratio, 5 h; at 17.2 µM (top of the series) unless noted
# Outline: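 Jurkat cells carrying an NFAT-driven β-lactamase reporter and co-transfected muscarinic M1 receptor were treated with compound plus carbachol (1 uM final, an EC50 level) for 5 h at 37 °C. CCF4 loading followed for 1 h at RT; 460/530 nm ratio gave %activity.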
# [19] = target: 3',5'-cyclic-AMP phosphodiesterase 4B (Homo sapiens) (UniProt Q07343); test: qHTS Assay for Inhibitors of PDE-IV (AID 607; active = well fitted activation curve with a large enough effect in the main read-out, with a control signal flat, not every such curve was filed as active)
# Outline: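 The readout is membrane depolarisation from a cAMP-sensing CNG channel, detected with a potential dye at ex 535/em 590. Cells were HEK293-derived (endogenous PDE-IV) at 1000 cells/well, titrated up to 22.9 uM final.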
# [20] = target: Cytochrome P450 2C9 (Homo sapiens) (UniProt P11712); test: qHTS Assay for Inhibitors and Substrates of Cytochrome P450 2C9 (AID 883); also: potency is read from the fitted curve at half-maximal effect; nearly all actives have a fitted effect of over 60% in size
# Outline: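 A luminogenic readout tracked human CYP2C9 (10nM) converting deoxyluciferin (100uM, at KM) in 25mM KPO4 during 60 min at 37C with regenerated NADPH. Values normalized to 57uM sulphaphenazole as complete inhibition.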
# [21] = qHTS Assay for Identification of Small Molecule Antagonists for NFkB Signaling Pathway (AID 895; active = well fitted inhibition curve with a large enough effect in the signal ratio, with a control signal flat, not every such curve was filed as active; the % refers to the signal ratio)
# Outline: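 NFkB-bla ME-180 cervical carcinoma cells with beta-lactamase reporter under NFkB response element; compounds added, then TNF alpha at 10 pM final (EC50), 5 h at 37 C. LiveBLAzer substrate 2 h, room temperature; emission 460/530 nm at 405 nm excitation.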
# [22] = target: Muscarinic acetylcholine receptor M1 (Rattus norvegicus) (UniProt P08482); test: qHTS Assay for Antagonists of Acetylcholine Muscarinic M1 Receptor: Measurement of IP-One Response (AID 944); also: nearly all actives have a fitted effect of over 75% in size
# Outline: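 Steps: plate transfected CHO-M1 cells overnight; add test compound, 10 min; add carbachol (200 nM, EC80) in stimulation buffer with LiCl; incubate 30 min; add labelled IP1 tracer and anti-IP1 antibody in lysis buffer; read HTRF after 10 min.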
# Chain of Glucocorticoid receptor (Homo sapiens) (P04150 whole entry, looked up, the tested form may be a part): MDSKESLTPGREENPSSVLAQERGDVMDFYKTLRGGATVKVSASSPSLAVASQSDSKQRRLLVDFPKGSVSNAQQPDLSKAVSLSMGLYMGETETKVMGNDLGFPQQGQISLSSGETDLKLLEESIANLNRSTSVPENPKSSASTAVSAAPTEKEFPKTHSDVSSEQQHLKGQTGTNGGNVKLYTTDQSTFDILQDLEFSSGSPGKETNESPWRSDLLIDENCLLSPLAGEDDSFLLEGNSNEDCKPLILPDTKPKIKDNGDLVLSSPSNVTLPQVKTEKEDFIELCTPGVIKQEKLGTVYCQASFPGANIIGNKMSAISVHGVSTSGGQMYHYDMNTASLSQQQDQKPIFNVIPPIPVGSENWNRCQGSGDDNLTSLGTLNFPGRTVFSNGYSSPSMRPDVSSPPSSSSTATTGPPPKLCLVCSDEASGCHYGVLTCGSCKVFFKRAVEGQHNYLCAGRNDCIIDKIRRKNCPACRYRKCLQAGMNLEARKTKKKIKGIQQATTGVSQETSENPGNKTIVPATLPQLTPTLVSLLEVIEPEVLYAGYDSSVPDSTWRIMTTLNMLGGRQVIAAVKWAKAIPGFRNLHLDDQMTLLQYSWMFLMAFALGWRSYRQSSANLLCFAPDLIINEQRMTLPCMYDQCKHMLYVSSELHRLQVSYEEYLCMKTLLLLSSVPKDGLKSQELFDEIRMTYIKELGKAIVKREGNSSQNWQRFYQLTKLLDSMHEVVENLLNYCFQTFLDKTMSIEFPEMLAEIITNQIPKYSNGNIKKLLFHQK
# Chain of Cytochrome P450 1A2 (Homo sapiens) (P05177 whole entry, looked up): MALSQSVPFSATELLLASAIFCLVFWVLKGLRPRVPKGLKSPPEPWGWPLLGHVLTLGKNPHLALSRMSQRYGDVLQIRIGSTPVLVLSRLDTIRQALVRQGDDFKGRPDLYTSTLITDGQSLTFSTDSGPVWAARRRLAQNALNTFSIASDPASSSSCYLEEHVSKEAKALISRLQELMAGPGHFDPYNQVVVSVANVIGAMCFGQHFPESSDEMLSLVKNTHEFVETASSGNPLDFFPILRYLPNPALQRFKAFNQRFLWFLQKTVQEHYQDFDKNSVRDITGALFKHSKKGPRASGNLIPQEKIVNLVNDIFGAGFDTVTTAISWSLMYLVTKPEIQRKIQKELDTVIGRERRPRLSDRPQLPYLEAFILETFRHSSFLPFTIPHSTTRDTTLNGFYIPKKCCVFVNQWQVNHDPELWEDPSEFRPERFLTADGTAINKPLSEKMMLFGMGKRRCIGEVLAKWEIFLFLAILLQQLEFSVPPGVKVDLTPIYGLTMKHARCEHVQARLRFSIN
# Chain of Pyruvate kinase (Leishmania mexicana) (Q27686 2-499 E452W): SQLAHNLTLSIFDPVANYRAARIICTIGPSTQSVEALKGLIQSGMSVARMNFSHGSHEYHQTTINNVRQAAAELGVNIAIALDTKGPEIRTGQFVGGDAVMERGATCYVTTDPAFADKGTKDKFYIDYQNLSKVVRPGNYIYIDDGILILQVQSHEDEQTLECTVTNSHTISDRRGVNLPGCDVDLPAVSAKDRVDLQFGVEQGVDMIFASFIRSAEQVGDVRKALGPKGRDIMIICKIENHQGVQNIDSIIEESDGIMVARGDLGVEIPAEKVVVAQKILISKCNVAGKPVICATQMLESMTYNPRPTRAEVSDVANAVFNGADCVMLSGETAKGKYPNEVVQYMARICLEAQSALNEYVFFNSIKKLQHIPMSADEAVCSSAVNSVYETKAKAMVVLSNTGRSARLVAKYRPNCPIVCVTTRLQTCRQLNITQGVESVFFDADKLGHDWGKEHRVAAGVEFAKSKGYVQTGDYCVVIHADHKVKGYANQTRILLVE
# Chain of Pyruvate kinase PKM (Homo sapiens) (P14618 whole entry, looked up): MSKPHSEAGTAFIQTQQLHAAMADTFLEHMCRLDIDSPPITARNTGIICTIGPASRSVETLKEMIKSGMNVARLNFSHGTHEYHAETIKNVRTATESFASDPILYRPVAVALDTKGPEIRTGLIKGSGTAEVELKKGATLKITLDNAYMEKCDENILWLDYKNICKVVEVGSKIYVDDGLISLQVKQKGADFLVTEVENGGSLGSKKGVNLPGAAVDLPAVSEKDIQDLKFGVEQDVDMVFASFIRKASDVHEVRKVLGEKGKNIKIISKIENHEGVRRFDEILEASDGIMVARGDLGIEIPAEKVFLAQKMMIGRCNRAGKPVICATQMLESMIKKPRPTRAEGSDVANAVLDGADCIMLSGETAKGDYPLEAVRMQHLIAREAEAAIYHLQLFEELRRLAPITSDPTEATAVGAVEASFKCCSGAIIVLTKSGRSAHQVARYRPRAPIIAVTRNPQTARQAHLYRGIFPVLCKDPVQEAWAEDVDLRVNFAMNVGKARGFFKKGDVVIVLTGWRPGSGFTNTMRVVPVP
# Chain of Muscarinic acetylcholine receptor M1 (Rattus norvegicus) (P08482 whole entry, looked up): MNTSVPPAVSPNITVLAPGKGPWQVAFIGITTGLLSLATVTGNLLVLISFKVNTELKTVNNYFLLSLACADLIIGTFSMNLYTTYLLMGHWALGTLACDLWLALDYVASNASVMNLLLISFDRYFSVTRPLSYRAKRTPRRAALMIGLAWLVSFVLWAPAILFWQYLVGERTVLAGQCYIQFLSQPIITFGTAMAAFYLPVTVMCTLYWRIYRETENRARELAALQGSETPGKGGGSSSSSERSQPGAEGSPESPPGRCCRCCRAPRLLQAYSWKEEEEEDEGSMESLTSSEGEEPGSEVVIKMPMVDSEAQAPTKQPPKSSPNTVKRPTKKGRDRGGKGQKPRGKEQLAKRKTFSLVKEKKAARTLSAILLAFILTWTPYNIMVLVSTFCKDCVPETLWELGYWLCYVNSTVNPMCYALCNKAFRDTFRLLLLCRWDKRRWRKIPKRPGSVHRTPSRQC
# Chain of Alpha-galactosidase A (Homo sapiens) (P06280 whole entry, looked up): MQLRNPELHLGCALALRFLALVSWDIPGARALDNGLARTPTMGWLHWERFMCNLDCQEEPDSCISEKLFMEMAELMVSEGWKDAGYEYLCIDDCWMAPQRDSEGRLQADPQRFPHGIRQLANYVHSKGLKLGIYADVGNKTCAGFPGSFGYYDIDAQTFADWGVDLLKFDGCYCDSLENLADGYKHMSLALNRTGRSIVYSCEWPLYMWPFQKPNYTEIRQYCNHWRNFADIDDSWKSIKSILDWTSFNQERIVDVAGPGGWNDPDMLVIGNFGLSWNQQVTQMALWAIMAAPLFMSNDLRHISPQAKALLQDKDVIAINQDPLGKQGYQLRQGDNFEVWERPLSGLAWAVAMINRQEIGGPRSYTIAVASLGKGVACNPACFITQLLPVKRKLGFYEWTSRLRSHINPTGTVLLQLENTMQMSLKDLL
# Chain of Cytochrome P450 2C19 (Homo sapiens) (P33261 whole entry, looked up): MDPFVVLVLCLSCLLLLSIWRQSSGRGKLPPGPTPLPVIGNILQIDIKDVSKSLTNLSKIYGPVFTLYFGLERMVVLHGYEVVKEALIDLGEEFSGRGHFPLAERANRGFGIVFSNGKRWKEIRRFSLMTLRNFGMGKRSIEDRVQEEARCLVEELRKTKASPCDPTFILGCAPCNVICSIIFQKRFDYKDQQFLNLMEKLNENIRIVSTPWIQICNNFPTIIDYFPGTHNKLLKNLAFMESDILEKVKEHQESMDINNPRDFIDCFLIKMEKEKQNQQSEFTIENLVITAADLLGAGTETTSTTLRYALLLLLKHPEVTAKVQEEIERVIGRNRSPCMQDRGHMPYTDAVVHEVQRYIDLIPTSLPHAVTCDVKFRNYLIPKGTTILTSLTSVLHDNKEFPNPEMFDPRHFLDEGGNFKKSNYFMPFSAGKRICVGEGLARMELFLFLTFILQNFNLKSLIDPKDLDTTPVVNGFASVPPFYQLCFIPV
# Chain of 3',5'-cyclic-AMP phosphodiesterase 4B (Homo sapiens) (Q07343 whole entry, looked up): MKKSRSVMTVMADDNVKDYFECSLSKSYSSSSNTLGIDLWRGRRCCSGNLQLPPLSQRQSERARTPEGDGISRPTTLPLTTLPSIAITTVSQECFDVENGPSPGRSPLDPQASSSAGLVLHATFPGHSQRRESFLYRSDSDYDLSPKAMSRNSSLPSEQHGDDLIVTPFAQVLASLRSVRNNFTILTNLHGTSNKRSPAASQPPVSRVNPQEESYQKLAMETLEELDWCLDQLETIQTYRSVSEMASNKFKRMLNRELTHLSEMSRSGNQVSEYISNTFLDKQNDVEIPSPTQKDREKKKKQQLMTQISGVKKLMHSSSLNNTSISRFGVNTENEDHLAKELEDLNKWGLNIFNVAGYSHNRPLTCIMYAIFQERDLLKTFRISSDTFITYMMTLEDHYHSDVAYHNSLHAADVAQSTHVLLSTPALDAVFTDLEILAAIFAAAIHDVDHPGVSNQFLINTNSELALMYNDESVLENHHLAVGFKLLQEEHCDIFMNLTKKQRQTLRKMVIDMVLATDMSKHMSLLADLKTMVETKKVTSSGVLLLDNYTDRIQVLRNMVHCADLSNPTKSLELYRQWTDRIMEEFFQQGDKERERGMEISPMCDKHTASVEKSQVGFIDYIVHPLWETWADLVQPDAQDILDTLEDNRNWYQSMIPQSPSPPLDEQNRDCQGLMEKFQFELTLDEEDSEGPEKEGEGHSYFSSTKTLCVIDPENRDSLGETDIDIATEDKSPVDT
# Chain of Cytochrome P450 3A4 (Homo sapiens) (P08684 whole entry, looked up): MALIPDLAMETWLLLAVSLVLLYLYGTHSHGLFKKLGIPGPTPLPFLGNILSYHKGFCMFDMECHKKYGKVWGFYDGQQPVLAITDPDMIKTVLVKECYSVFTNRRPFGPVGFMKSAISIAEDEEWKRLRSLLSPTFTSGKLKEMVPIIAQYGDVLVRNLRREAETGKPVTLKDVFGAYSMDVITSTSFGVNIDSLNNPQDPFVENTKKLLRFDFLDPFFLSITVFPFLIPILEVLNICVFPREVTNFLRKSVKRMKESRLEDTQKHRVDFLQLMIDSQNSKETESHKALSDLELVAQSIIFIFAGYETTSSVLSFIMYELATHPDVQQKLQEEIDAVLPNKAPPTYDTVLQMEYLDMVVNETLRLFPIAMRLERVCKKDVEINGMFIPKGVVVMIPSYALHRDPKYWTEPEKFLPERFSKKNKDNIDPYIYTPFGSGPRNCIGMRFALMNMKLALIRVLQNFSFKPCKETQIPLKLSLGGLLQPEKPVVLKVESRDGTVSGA
structure (smiles),measurement,setting,value
CC(C)(C)c1cc(-c2ccco2)c(C#N)c(SCC#N)n1,"activity change, negative = inhibition",[1],28.8%
same,Potency,[2],> 20.6 µM
N#CC1=C(N)C(C#N)(C#N)[C@H](c2ccncc2)[C@H]2CN(C(=O)OCc3ccccc3)CC=C12,"activity change, negative = inhibition",[1],-27.2%
same,Potency,[2],> 20.6 µM
COCCNC(=O)c1c(N)n(CCC2=CCCCC2)c2nc3ccccc3nc12,"activity change, negative = inhibition",[1],28.7%
same,Potency,[2],> 20.6 µM
same,Potency,[3],10 µM (active)
CCCCC[C@H](O)c1cccc(OCc2ccc3ccccc3n2)c1,Potency,[4],0.794 µM (active)
same,"activity, negative = inhibition",[5]; at 17.2 µM (top of the series) unless noted,-0.505% [at 38 µM]
same,Potency,[2],> 46 µM
same,Potency,[6],> 46 µM
same,Potency,[7],inactive
same,outcome,[8],inactive
same,Potency,[9],inactive
same,Potency,[10],6.31 µM (active)
same,Potency,[11],inactive
same,Potency,[12],inactive
same,Potency,[13],inactive
same,outcome,[14],inactive
same,outcome,[15],inactive
same,outcome,[16],inactive
Clc1ccc([C@@H](c2ccccc2Cl)C(Cl)Cl)cc1,"activity change, negative = inhibition",[1],-7.25% [at 38 µM]
same,Potency,[2],> 46 µM
same,Potency,[6],> 46 µM
same,Potency,[17],inactive
same,Potency,[10],0.631 µM (active)
COc1cc([C@H]2c3cc4c(cc3[C@@H](O)[C@@H]3COC(=O)[C@H]23)OCO4)cc(OC)c1OC,Potency,[4],inactive
same,"activity change, negative = inhibition",[18],-22.1% [at 38 µM]
same,"activity, negative = inhibition",[5]; at 17.2 µM (top of the series),16.9%
same,"activity, negative = inhibition",[5]; at 38 µM (top of the series),-4.5%
same,Potency,[7],inactive
same,Potency,[19],inactive
same,outcome,[8],inactive
same,Potency,[20],6.31 µM (active)
same,Potency,[9],inactive
same,Potency,[21],inactive
same,Potency,[22],inactive
same,Potency,[13],inactive
same,outcome,[14],inactive
same,outcome,[15],inactive
same,outcome,[16],inactive
